Experimental data reported in PubChem BioAssay AID2590 (National Center for Advancing Translational Sciences (NCATS), 2010).
“And” between values parts separate entries of the source, which are not always exact repeats. Equal values may be shown once. Inconclusive results are not listed. The source made the active and inactive calls. The call rests on the fitted dose curve; in most records, active means well fitted curve in the direction sought with a large enough effect; inconclusive means small, poorly fitted or top-dose-only effect, or another doubt; inactive means no such curve, though single readings can be large or run the other way.

Biological target: Lysosomal acid glucosylceramidase (Homo sapiens) (UniProt P04062)
Assay: qHTS Assay for Inhibitors and Activators of N370S glucocerebrosidase as a Potential Chaperone Treatment of Gaucher Disease: Primary Screen Confirmation;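 on Potency: enzyme source is Gaucher patient spleen homogenate not purified recombinant protein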
Details: N370S glucocerebrosidase enzyme activity, fluorogenic substrate; series mostly up to 54 µM
Method in brief: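 Patient-spleen homogenate carrying N370S GC (27 ug) in pH 5.0 citrate buffer with 0.01% Tween-20, 1 mM 4-methylumbelliferyl-beta-glucoside, 40 min at 37C; fluorescence 365/440 nm after NaOH/glycine stop; AC50 from Hill fits.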
Potency means the concentration at half of the fitted maximal effect.

Chain of Lysosomal acid glucosylceramidase (Homo sapiens) (P04062 whole entry N409S): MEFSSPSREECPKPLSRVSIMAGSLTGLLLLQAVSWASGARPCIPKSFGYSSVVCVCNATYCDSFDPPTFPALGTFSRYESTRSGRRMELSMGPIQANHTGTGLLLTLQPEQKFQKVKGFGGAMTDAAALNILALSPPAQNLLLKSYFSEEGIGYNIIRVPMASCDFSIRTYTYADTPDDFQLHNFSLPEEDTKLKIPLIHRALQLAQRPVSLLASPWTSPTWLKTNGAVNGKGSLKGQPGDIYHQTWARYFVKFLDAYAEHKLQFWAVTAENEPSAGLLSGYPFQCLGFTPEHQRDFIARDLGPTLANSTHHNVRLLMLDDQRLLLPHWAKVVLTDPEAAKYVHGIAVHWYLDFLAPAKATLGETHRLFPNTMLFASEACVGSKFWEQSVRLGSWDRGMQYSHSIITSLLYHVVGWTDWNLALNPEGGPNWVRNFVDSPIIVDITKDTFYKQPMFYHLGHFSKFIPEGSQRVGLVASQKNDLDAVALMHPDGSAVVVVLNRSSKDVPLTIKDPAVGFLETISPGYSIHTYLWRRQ

Row | SMILES | Potency
1 | N#Cc1ccc(S(=O)(=O)N2CCN(c3nc(-c4cccs4)nc4ccccc34)CC2)cc1 | 2.01 µM (active)
2 | O=S(=O)(c1cccc(C(F)(F)F)c1)N1CCN(c2nc(-c3cccs3)nc3cc(Cl)ccc23)CC1 | inactive
3 | S=C(NCCCc1cnc[nH]1)NCCCN(Cc1ccccc1)c1ccc(Br)cn1 | 5.79 µM (active)
4 | Cc1ccc(S(=O)(=O)N2CCN(c3nc(-c4cccs4)nc(C)c3C)CC2)cc1 | 2.84 µM (active)
5 | Cc1cc(C)n2ncc(C(=O)Nc3cccc(O)c3)c2n1 | inactive
6 | CC(=O)Nc1ccc(NC(=O)COc2ccccc2C(=O)Nc2cccc(Cl)c2Cl)cc1 | inactive
7 | O=S(=O)(c1ccccc1)N1CCN(c2nc(-c3cccs3)nc3ccccc23)CC1 | 1.46 µM (active) and 919 nM (active)
8 | Cc1ccc(S(=O)(=O)N2CCN(c3nc(-c4cnccn4)nc4ccccc34)CC2)cc1 | inactive
9 | Cc1cccc(NC(=O)Nc2cccc(C)n2)n1 | inactive
10 | O=S(=O)(c1ccc2ncccc2c1)N1CCN(c2nc(-c3cccs3)nc3ccccc23)CC1 | 0.8 µM (active)
11 | CCOC(=O)c1ccc(Nc2cc(C)nc(-c3ccccc3)n2)cc1 | 10.3 µM (active)
12 | CCOc1ccc(N(CC(=O)NC2CCCCCC2)S(=O)(=O)c2c(C)[nH]c(=O)[nH]c2=O)cc1 | 7.94 µM (active)
13 | COc1ccc(S(=O)(=O)N2CCN(c3nc(-c4ccccc4)nc4ccccc34)CC2)cc1 | 3.66 µM (active)
14 | Cc1cc(C)cc(N(CC(=O)Nc2cccc(C)c2C)S(=O)(=O)c2c(C)[nH]c(=O)[nH]c2=O)c1 | 3.26 µM (active)
15 | O=S(=O)(c1ccc2ccccc2c1)N1CCN(c2nc(-c3ccccc3)nc3ccccc23)CC1 | 4.61 µM (active)
16 | Cc1ccccc1-c1nccc(NCc2cccs2)n1 | 15.8 µM (active)
17 | Cc1ccc(S(=O)(=O)C2CCN(c3nc(-c4cccs4)nc4ccccc34)CC2)cc1 | 8.19 µM (active)
18 | Cc1ccc(S(=O)(=O)N2CCN(c3nc(-c4cscn4)nc4ccccc34)CC2)cc1 | 4.11 µM (active)
19 | CN(CCO)c1nc(-c2cccs2)nc2ccccc12 | inactive
20 | CCOCCCNc1nc(-c2ccccc2)nc2ccccc12 | 10.1 µM (active)
21 | COc1ccc2cc(C(=O)NCc3ccccc3)c(=O)oc2c1 | inactive
22 | O=S(=O)(c1ccc(Cl)cc1)N1CCN(c2nc(-c3ccccc3)nc3ccccc23)CC1 | 5.8 µM (active)
23 | COc1cccc(S(=O)(=O)N2CCN(c3nc(-c4cccs4)nc4ccccc34)CC2)c1 | 0.819 µM (active)
24 | O=[N+]([O-])c1cccc(S(=O)(=O)N2CCN(c3nc(-c4cccs4)nc4ccccc34)CC2)c1 | 2.53 µM (active)
25 | Cc1cc(Cl)nc(NC(=O)Nc2cccc(Cl)c2)n1 | inactive
26 | O=S(=O)(c1ccccc1Br)N1CCN(c2nc(-c3cccs3)nc3ccccc23)CC1 | 1.3 µM (active)
27 | CC(C)OCCCNc1nc(-c2ccccc2)nc2ccccc12 | 4.01 µM (active)
28 | Cc1cccc(NC(=O)Nc2cccc(C#N)c2)n1 | inactive
29 | O=C(Nc1cc(Br)ccc1O)c1cnn2c(C(F)F)cc(C3CC3)nc12 | inactive
